A collection of fitness landscapes (doi:10.1126/science.1257360)
Over roughly 140,000 sequences, “enrichment ratio after two sorts for PhoP signalling” has its median near 0; the highest 2% begin near 11. What follows is part of a selection rich in the highest values, with near analogues and random picks from the rest.

B1: PhoQ; a variant is named by its letters at X, in order, P23837 (parent)
chain: MKKLLRLFFPLSLRVRFLLATAAVVLVLSLAYGMVALIGYSVSFDKTTFRLLRGESNLFYTLAKWENNKLHVELPENIDKQSPTMTLIYDENGQLLWAQRDVPWLMKMIQPDWLKSNGFHEIEADVNDTSLLLSGDHSIQQQLQEVREDDDDAEMTHSVAVNVYPATSRMPKLTIVVVDTIPVELKSSYMVWSWFIYVLSANLLLVIPLLWVAAWWSLRPIEALAKEVRELEEHNRELLNPATTRELTSLVRNLNRLLKSERERYDKYRTTLTDLTHSLKTPLXXLQXXLRSLRSEKMSVSDAEPVMLEQISRISQQIGYYLHRASMRGGTLLSRELHPVAPLLDNLTSALNKVYQRKGVNISLDISPEISFVGEQNDFVEVMGNVLDNACKYCLEFVEISARQTDEHLYIVVEDDGPGIPLSKREVIFDRGQRVDTLRPGQGVGLAVAREITEQYEGKIVAGESMLGGARMEVIFGRQHSAPKDE

Variants of: B1
Test: enrichment ratio after two sorts for PhoP signalling (ratio (wild type AVST 3.29)); higher = more functional
Details: with PhoP (E. coli)

Variant	enrichment ratio
ADHN	≤ 0.25
ALCG	4.5
WHCL	≤ 0.25
SADG	≤ 0.25
LGIQ	≤ 0.25
AEVV	14.7
ADMC	2.74
INMV	24.2
AWVV	≤ 0.25
ADVV	8.21
ANQF	1.01
ANMG	≤ 0.25
ANMS	11.6
INIV	≤ 0.25
INCV	≤ 0.25
AIMC	≤ 0.25
ANMC	22.9
HRGK	≤ 0.25
GKTM	1.84
IPYY	≤ 0.25
KKIV	≤ 0.25
GAYK	≤ 0.25
LLMQ	≤ 0.25
HFHH	≤ 0.25
ATFM	≤ 0.25

Variant	enrichment ratio
QRVV	≤ 0.25
TRVV	14.5
ANLW	9.25
AIVV	10
ANVA	3.53
ANMI	26.5
ANVV	11.6
ANMR	5.84
ANLS	12
ANLA	5.31
HRVV	≤ 0.25
AHVV	≤ 0.25
QRFS	≤ 0.25
DWEC	≤ 0.25
RQRD	≤ 0.25
NCDF	≤ 0.25
HLKR	≤ 0.25
RGHG	≤ 0.25
TPEY	≤ 0.25
SLIG	≤ 0.25
YMIK	≤ 0.25
RLMY	≤ 0.25
KLYR	≤ 0.25
ANMD	≤ 0.25
AKMS	3.84

Variant	enrichment ratio
LNMC	7.24
MNMC	3.1
AAVT	2.41
ANMV	19.1
ALVT	1.4
ATMS	6.27
AKVT	12.6
AIMS	14.3
ANMW	≤ 0.25
TNMC	35.5
FEGD	≤ 0.25
YPGN	≤ 0.25
WAKM	≤ 0.25
PMHP	≤ 0.25
ALWL	≤ 0.25
HRYP	≤ 0.25
YHPC	≤ 0.25
LYDW	≤ 0.25
VILC	0.339
DWCS	≤ 0.25
ANND	≤ 0.25
ANVT	15
ADVT	≤ 0.25
HFIY	≤ 0.25
MIKG	≤ 0.25

Variant	enrichment ratio
TYMA	1.56
SCMF	12.3
SCMV	9.09
SCMI	27.9
SCMA	15.7
SCVG	5.95
SCIG	3.69
SCMW	6.03
SIMA	4.54
SCHF	≤ 0.25
KCMF	≤ 0.25
SCMG	25.9
WPNL	≤ 0.25
ERAD	≤ 0.25
SRLT	≤ 0.25
KMYN	≤ 0.25
IRST	≤ 0.25
LAMD	≤ 0.25
FSHH	≤ 0.25
WVRL	≤ 0.25
YRGN	≤ 0.25
TIYR	2.57
IKRH	≤ 0.25
VSMQ	2.71
MNAC	27.7

Variant	enrichment ratio
GIAC	11.8
GITE	≤ 0.25
MNFC	≤ 0.25
LNAC	≤ 0.25
GIYS	≤ 0.25
GYAC	≤ 0.25
GNAC	12.5
TNAC	3.13
PCAQ	≤ 0.25
DTYT	≤ 0.25
MFKP	≤ 0.25
SQVA	4.56
WPDN	≤ 0.25
HVPR	≤ 0.25
KKRG	≤ 0.25
QGVQ	≤ 0.25
APCH	≤ 0.25
SEDT	≤ 0.25
SEWI	3.57
SELI	24.6
SELT	20.5
SEAS	26.6
KYLT	≤ 0.25
SELA	12.4
SLAS	5.06

Variant	enrichment ratio
SLLI	7.62
SEYI	4.33
SYLI	0.306
KYAS	≤ 0.25
WRRM	≤ 0.25
YYVL	≤ 0.25
IENI	≤ 0.25
GVPH	≤ 0.25
PCMW	≤ 0.25
GSWF	≤ 0.25
HSKP	≤ 0.25
WEQY	≤ 0.25
IRFS	≤ 0.25
QEVT	≤ 0.25
NEVT	≤ 0.25
MEVT	27.6
SELY	11.4
KYLY	≤ 0.25
KYLS	≤ 0.25
SELS	20.9
SEVT	16.8
SFLY	0.911
SQVT	5.85
SPLS	≤ 0.25
SLVT	0.291

Variant	enrichment ratio
PENI	≤ 0.25
PNLE	≤ 0.25
DQCP	≤ 0.25
HGEI	≤ 0.25
SWKP	≤ 0.25
WESM	≤ 0.25
SPLY	≤ 0.25
STAA	4.26
SEET	6.48
SEAD	5.48
SEAT	13.6
SEAA	14.3
STLY	13.1
YTLY	1.95
SELD	14
SPLD	≤ 0.25
SENT	2.04
KYLD	≤ 0.25
DWIM	≤ 0.25
NPSS	≤ 0.25
FFHH	0.731
TYSH	1.78
NQDR	≤ 0.25
LYHC	≤ 0.25
YVNL	≤ 0.25

Variant	enrichment ratio
RKNY	≤ 0.25
MNMF	≤ 0.25
FCKG	≤ 0.25
MKCC	≤ 0.25
ANCC	0.324
HKNI	≤ 0.25
TKNH	11.4
HNCC	≤ 0.25
HKNH	≤ 0.25
AKCC	15.2
TKNW	≤ 0.25
HNNH	≤ 0.25
TKNI	13.3
HKCC	≤ 0.25
TKCC	13.1
KKAH	≤ 0.25
LSQM	≤ 0.25
NLVR	≤ 0.25
SGPQ	≤ 0.25
FWSM	≤ 0.25
